Records with an inconclusive call do not appear. Calls of active or inactive are those of the source. The calls were made as follows, unless noted: active = hit-call score of the fitted dose curve at least 0.9, where 1 is the maximum; inactive = score below 0.9.
Columns and labels:
[1] = ATG_CRE_CIS: Attagene CIS-FACTORIAL HepG2 Assay for human cAMP Responsive Element (CRE) binding protein 3 (AID 2282926); conditions: HepG2 CRE cis-reporter, Attagene multiplexed mRNA; actives raise or lower the signal
How it was run: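 Transfected HepG2 were treated for 24 hours, then RNA was extracted and reporter cDNA amplified with sequence-specific primers. Labelled fragments were separated by capillary electrophoresis, and the CRE signal was fitted bidirectionally with DMSO as baseline.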

[2] = molecular target: Transcription factor E2F1 (Homo sapiens) (UniProt Q01094); test: ATG_E2F_CIS: Attagene CIS-FACTORIAL HepG2 Assay for human E2F Transcription Factor 1 (AID 2282935); conditions: HepG2 Attagene cis-reporter, E2F reporter RNA transcripts; actives raise or lower the signal
How it was run: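 Cis-element reporter mRNA induction in transiently transfected HepG2, 24 h exposure. Activity fitted in both directions relative to DMSO negative control.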

[3] = ATG_M_19_CIS: Attagene CIS-FACTORIAL HepG2 Assay for M19 Transcription Factor (Internal Marker) (AID 2282939); conditions: HepG2 Attagene CIS-FACTORIAL M19 internal marker reporter; actives raise or lower the signal
How it was run: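 Signals come from fluorescence of labelled reporter-specific PCR fragments resolved by capillary electrophoresis, following 24 h treatment of HepG2 cells transfected with cis-promoter reporter units; activity was fitted in both directions relative to DMSO.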

[4] = molecular target: Hypoxia-inducible factor 1-alpha (Homo sapiens) (UniProt Q16665); test: ATG_HIF1a_CIS: Attagene CIS-FACTORIAL HepG2 Assay for human Hypoxia Inducible Factor 1 (HIF1A) (AID 2282951); conditions: HepG2 Attagene cis-factorial HIF1a reporter transcription; actives raise or lower the signal
How it was run: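 RT-PCR/capillary electrophoresis fluorescence readout of reporter transcripts from endogenous-TF-driven cis elements in transfected HepG2 cells, 24 h exposure; activity fitted in both directions against DMSO controls.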

[5] = molecular target: Heat shock factor protein 1 (Homo sapiens) (UniProt Q00613); test: ATG_HSE_CIS: Attagene CIS-FACTORIAL HepG2 Assay for human Heat Shock Transcription Factor 1 (HSE) (AID 2282953); conditions: HepG2 HSE cis-reporter, Attagene RNA transcription; actives raise or lower the signal
How it was run: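 Endogenous transcription factor activity captured via cis-promoter reporter units transfected into HepG2; treatment lasted 24 h. Fluorescence intensity of reporter fragments analysed with bidirectional curve fitting, DMSO baseline.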

[6] = molecular target: Paired box protein Pax-6 (Homo sapiens) (UniProt P26367); test: ATG_Pax6_CIS: Attagene CIS-FACTORIAL HepG2 Assay for human Paired Box 6 (PAX6) (AID 2282956); conditions: HepG2 CIS-FACTORIAL PAX6 reporter transcription, RNA readout; actives raise or lower the signal
How it was run: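 HepG2 cells transiently transfected with multiplexed cis-promoter reporter units (endogenous TF activity) were dosed for 24 h. Reporter mRNA was quantified by RT-PCR, 6-FAM labeling, HpaI digestion and capillary electrophoresis; bidirectional fitting versus DMSO baseline.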

[7] = ATG_RORE_CIS: Attagene CIS-FACTORIAL HepG2 Assay for human RAR-related Orphan Receptor Element (RORE) (AID 2282959); conditions: HepG2 Attagene cis-factorial RORE reporter, mRNA; actives raise or lower the signal
How it was run: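 Readout: fluorescent reporter mRNA by RT-PCR plus capillary electrophoresis, 24 h after dosing transfected HepG2 cells. Endogenous transcription factor activity on a cis promoter element is measured. Gain or loss of signal fitted against DMSO.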

[8] = ATG_TA_CIS: Attagene CIS-FACTORIAL HepG2 Assay for human TA Basal Promoter (AID 2282964); conditions: HepG2 Attagene CIS-factorial TA basal promoter reporter; actives raise or lower the signal
How it was run: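 Fluorescence from labelled RT-PCR reporter fragments, separated by capillary electrophoresis, gives the signal. Cells: HepG2 transiently carrying multiple reporter units, 24 h chemical dosing. Gain or loss relative to DMSO.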

[9] = ATG_TAL_CIS: Attagene CIS-FACTORIAL HepG2 Assay for human TAL Basal Promoter (AID 2282966); conditions: HepG2 Attagene cis-factorial TAL promoter reporter; actives raise or lower the signal;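 also: background control endpoint measuring basal TAL promoter reporter mRNA not a specific factor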
How it was run: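 Steps: transfect HepG2 with multiple reporter transcription units; dose 24 h; isolate RNA, reverse-transcribe, PCR-amplify, label with 6-FAM, digest with HpaI; resolve by capillary electrophoresis. Bidirectional fitting against DMSO baseline.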

[10] = ATG_TGFb_CIS: Attagene CIS-FACTORIAL HepG2 Assay for human Transforming Growth Factor (TGF) (AID 2282967); conditions: HepG2 Attagene CIS TGFb reporter, mRNA transcription; actives raise or lower the signal
How it was run: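 Bidirectional fitting relative to DMSO gave the endpoint. Underlying data: reporter mRNA from HepG2 cells carrying transiently transfected cis-regulated reporter constructs, harvested 24 h after dosing and analyzed by RT-PCR and capillary electrophoresis.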

[11] = ATG_VDRE_CIS: Attagene CIS-FACTORIAL HepG2 Assay for human Vitamin D Receptor Element (VDRE) (AID 2282968); conditions: HepG2 VDRE cis-reporter transcription, actives raise or lower the signal
How it was run: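 Reporter mRNA induction, quantified by capillary electrophoresis of fluorescently labelled RT-PCR products, was read 24 h after dosing HepG2 cells carrying transiently transfected cis-regulated reporter units; gain or loss relative to DMSO.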

[12] = ATG_M_32_TRANS: Attagene TRANS-FACTORIAL HepG2 Assay for M32 Transcription Factor (Internal Marker) (AID 2282984; active = hit-call score of the fitted dose curve at least 0.9, where 1 is the maximum;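 also: transcript level of a background control reporter unit measured by RT-PCR and capillary electrophoresis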); conditions: HepG2 Attagene TRANS M32 internal marker reporter
How it was run: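 Measures reporter mRNA induction in human HepG2 liver cells after 24 h chemical treatment. Transcripts from transiently transfected GAL4-UAS reporter units are amplified, fluorescently labelled and sized by capillary electrophoresis; gain of signal relative to DMSO.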

[13] = molecular target: Transcriptional activator Myb (Homo sapiens) (UniProt P10242); test: ATG_Myb_CIS: Attagene CIS-FACTORIAL HepG2 Assay for human Myeloblastosis (Myb) Proto-Oncogene Transcription Factor (AID 2282986); conditions: HepG2 Attagene CIS-FACTORIAL Myb reporter transcription; actives raise or lower the signal
How it was run: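 HepG2, transient MRTU transfection (cis-element promoters, endogenous TF activity), 24 h compound exposure. Readout: reporter mRNA via RT-PCR, 6-FAM labeling, HpaI digest, capillary electrophoresis. Gain/loss fit vs DMSO.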

[14] = molecular target: Nuclear respiratory factor 1 (Homo sapiens) (UniProt Q16656); test: ATG_NRF1_CIS: Attagene CIS-FACTORIAL HepG2 Assay for human Nuclear Respiratory Factor 1 (NRF1) Orphan Gene (AID 2282987); conditions: HepG2 NRF1 cis-element reporter, Attagene multiplex; actives raise or lower the signal
How it was run: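 Endogenous NRF1-driven reporter transcription measured in transiently transfected human HepG2 liver cells. Readout: reporter mRNA by RT-PCR and capillary electrophoresis with fluorescence detection, 24 h post-dosing. Gain or loss of signal fitted relative to DMSO baseline.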

[15] = ATG_NFI_CIS: Attagene CIS-FACTORIAL HepG2 Assay for human Nuclear Factor I (NFI) (AID 2282989); conditions: HepG2 cis-regulatory reporter, NFI response element transcription; actives raise or lower the signal
How it was run: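 Cells: human liver HepG2, transiently transfected with promoter-regulated reporter transcription units. Exposure 24 h. Detection: fluorescent RT-PCR products separated by capillary electrophoresis, normalised to DMSO negative control.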

[16] = ATG_NF_kB_CIS: Attagene CIS-FACTORIAL HepG2 Assay for human Nuclear Factor Kappa B (NF-kB) (AID 2282991); conditions: HepG2 Attagene cis-factorial NF-kB reporter mRNA; actives raise or lower the signal
How it was run: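 Read-out: reporter transcript levels quantified by RT-PCR plus capillary electrophoresis of 6-FAM-labelled, HpaI-cut fragments. Transfected HepG2 cells, 24 h compound exposure, endogenous NF-kB-driven cis element; gain or loss scored versus DMSO.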

[17] = ATG_NRF2_ARE_CIS: Attagene CIS-FACTORIAL HepG2 Assay for human Nuclear Factor Erythroid 2 Related Factor 2 (NFR2) response to Antioxidant Response Elements (ARE) (AID 2282992); conditions: HepG2 Attagene ARE/NRF2 reporter, transcription factor activity; actives raise or lower the signal
How it was run: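 HepG2 cells transiently transfected with multiplexed cis-regulated reporter transcription units measure endogenous transcription factor activity. Reporter mRNA at 24 h is quantified by RT-PCR, fluorescent labelling and capillary electrophoresis, with bidirectional fitting relative to DMSO.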

[18] = ATG_Oct_MLP_CIS: Attagene CIS-FACTORIAL HepG2 Assay for human Octamer-Binding Transcription Factor (Oct) (AID 2282993); conditions: HepG2 Attagene cis-factorial Oct reporter, mRNA; actives raise or lower the signal
How it was run: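 HepG2, transient MRTU transfection, cis promoter elements; 24 h dosing; RT-PCR/CE fluorescence read-out of reporter mRNA; fit both directions vs DMSO.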

[19] = molecular target: Cellular tumor antigen p53 (Homo sapiens) (UniProt P04637); test: ATG_p53_CIS: Attagene CIS-FACTORIAL HepG2 Assay for human p53 Transcription Factor (AID 2282994); conditions: HepG2 p53 cis-element reporter, Attagene mRNA; actives raise or lower the signal
How it was run: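 HepG2 cells transiently transfected with multiplexed cis-regulated reporter transcription units read endogenous TF activity. After 24 h compound exposure, reporter mRNA was quantified by RT-PCR, fluorescent labelling, HpaI digestion and capillary electrophoresis; bidirectional fits versus DMSO baseline.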

[20] = molecular target: Peroxisome proliferator-activated receptor gamma (Homo sapiens) (UniProt P37231); test: ATG_PPARg_TRANS: Attagene TRANS-FACTORIAL HepG2 Assay for human Peroxisome Proliferator-activated Receptor-gamma (PPARg) (AID 2283007; active = hit-call score of the fitted dose curve at least 0.9, where 1 is the maximum)
How it was run: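 Read-out: reporter mRNA induction, detected by fluorescence after RT-PCR and capillary electrophoresis. Transiently transfected human HepG2 liver cells carrying a chimeric NR-Gal4 construct were dosed for 24 h; activity was fitted upward relative to DMSO.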

Measured: AC50

Hypoxia-inducible factor 1-alpha (Homo sapiens), sequence (Q16665 whole entry, looked up): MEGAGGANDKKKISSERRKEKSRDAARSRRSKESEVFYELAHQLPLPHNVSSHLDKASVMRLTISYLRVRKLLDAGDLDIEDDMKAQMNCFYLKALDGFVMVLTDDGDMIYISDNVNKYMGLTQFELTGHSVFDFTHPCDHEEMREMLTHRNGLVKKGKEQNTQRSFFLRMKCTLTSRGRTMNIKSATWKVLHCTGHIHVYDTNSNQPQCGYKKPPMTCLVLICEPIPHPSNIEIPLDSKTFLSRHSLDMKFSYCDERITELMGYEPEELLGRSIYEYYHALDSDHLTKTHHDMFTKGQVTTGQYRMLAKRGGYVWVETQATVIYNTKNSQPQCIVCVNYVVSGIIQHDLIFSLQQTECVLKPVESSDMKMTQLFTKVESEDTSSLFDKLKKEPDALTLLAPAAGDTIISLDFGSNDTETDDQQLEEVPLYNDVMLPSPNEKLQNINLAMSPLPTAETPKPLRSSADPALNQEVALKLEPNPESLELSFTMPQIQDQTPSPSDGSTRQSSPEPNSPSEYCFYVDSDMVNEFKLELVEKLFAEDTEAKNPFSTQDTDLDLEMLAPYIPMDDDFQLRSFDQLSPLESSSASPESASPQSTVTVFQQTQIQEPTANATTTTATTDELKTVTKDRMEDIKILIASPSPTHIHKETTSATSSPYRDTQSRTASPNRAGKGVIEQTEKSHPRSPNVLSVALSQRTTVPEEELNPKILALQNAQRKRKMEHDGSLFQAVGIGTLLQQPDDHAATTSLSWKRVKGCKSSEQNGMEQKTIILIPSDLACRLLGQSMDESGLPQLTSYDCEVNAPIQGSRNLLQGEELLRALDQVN
Transcriptional activator Myb (Homo sapiens), sequence (P10242 whole entry, looked up): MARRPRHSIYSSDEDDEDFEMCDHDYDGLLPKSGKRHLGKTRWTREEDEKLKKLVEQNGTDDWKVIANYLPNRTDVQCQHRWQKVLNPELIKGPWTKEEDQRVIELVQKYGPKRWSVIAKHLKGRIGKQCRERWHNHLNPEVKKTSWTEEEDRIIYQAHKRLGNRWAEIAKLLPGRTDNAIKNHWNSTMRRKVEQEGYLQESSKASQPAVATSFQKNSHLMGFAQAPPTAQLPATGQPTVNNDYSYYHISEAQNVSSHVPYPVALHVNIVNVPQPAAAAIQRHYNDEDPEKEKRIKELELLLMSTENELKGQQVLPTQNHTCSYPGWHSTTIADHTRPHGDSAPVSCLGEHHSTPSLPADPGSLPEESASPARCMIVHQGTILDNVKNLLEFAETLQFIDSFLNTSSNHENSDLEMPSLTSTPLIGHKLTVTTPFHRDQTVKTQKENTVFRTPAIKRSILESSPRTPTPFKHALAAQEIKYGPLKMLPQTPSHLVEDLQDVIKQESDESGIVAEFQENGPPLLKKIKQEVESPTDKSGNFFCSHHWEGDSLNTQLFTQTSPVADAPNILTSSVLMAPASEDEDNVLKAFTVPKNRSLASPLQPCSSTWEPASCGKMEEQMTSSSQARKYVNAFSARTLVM
Nuclear respiratory factor 1 (Homo sapiens), sequence (Q16656 whole entry, looked up): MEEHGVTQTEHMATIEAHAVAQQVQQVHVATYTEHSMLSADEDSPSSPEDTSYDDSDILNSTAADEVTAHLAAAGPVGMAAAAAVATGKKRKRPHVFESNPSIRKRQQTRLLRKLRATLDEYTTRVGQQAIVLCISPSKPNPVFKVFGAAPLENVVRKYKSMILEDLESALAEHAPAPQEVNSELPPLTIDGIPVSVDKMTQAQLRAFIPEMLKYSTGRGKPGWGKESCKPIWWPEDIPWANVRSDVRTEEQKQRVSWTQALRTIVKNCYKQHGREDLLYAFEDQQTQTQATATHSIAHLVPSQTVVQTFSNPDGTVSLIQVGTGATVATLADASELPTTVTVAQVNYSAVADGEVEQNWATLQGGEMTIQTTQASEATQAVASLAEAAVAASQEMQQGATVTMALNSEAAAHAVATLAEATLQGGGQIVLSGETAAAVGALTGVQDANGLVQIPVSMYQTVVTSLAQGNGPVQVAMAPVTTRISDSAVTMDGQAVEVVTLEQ
Transcription factor E2F1 (Homo sapiens), sequence (Q01094 whole entry, looked up): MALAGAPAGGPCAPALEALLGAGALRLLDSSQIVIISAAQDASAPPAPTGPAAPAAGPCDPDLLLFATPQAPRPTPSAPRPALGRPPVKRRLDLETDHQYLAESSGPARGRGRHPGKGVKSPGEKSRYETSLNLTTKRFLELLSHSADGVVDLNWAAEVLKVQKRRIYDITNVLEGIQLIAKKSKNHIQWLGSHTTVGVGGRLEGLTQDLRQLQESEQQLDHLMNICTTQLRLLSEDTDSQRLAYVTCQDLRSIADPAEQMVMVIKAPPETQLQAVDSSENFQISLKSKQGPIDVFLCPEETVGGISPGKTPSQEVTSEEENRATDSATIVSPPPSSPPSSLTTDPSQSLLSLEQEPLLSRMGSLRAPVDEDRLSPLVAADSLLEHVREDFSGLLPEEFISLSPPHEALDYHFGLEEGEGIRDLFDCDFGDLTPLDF
Heat shock factor protein 1 (Homo sapiens), sequence (Q00613 whole entry, looked up, the tested form may be a part): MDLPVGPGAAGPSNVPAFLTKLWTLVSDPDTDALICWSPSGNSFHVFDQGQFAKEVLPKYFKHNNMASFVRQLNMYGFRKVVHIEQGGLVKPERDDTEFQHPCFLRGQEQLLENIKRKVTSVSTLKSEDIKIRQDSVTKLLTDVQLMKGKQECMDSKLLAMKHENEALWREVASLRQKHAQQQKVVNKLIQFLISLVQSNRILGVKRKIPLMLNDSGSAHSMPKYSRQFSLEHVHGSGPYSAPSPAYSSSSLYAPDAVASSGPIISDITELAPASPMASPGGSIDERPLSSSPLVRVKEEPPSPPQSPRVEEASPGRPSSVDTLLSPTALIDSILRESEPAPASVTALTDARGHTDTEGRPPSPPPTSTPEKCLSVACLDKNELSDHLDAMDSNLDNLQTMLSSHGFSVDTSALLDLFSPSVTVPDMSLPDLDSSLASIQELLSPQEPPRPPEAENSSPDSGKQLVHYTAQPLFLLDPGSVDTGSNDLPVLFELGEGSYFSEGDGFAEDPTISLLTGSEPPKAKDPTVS
Peroxisome proliferator-activated receptor gamma (Homo sapiens), sequence (P37231 whole entry, looked up, the tested form may be a part): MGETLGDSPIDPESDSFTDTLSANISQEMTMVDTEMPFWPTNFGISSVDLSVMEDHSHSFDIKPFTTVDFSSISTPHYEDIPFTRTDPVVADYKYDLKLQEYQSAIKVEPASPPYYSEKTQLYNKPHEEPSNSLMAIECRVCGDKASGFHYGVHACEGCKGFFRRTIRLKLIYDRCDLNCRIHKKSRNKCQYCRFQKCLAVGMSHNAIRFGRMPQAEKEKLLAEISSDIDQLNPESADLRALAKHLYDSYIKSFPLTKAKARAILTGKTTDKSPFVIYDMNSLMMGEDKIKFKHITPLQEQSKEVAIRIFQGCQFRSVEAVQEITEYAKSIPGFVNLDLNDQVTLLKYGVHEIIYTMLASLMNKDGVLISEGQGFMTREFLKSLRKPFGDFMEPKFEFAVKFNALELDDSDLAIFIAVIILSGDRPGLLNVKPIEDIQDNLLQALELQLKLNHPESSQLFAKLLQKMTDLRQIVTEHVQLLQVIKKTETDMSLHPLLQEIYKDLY
Cellular tumor antigen p53 (Homo sapiens), sequence (P04637 whole entry, looked up): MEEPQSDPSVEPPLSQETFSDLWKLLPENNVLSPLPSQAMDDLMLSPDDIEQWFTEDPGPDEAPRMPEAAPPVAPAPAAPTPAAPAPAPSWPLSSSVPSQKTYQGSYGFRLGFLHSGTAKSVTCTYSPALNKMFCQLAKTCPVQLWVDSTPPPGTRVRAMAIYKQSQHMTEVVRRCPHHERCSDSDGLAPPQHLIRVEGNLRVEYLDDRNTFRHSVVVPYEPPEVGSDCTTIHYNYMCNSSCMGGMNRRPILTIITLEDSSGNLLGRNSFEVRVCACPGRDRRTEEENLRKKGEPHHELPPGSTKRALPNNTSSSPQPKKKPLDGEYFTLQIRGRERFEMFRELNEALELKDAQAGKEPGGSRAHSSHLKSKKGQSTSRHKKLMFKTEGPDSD
Paired box protein Pax-6 (Homo sapiens), sequence (P26367 whole entry, looked up): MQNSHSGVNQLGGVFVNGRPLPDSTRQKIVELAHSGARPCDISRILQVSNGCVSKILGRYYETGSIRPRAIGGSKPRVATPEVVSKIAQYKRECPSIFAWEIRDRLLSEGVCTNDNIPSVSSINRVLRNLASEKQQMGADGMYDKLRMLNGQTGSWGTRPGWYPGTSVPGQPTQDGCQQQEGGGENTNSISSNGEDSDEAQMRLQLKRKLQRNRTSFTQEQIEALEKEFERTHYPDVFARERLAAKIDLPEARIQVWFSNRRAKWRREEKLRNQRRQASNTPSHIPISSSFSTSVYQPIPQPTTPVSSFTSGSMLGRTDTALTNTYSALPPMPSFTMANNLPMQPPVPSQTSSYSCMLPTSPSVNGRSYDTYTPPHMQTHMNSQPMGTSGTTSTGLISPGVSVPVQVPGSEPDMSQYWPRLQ

C[N+](=O)[O-]
inactive: all assays above

Nc1c(Cl)c(Cl)c(Cl)c(Cl)c1Cl
active: [17] 38.1 µM
not listed: [16] | [19]
inactive: all other assays above

CCOP(=O)(OCC)Oc1ccc([N+](=O)[O-])cc1
not listed: [2] | [6]
inactive: all other assays above

CCNCC
not listed: [3] | [6] | [12] | [16] | [19]
inactive: all other assays above
